Source: the supplement of paper PMC11001985
Unmarked numbers belong to inactive results.

compound: C#CCNC(=O)CCSSCCC(=O)NCCc1ccc(C=O)c(C=O)c1; experiment: lysine labeling ratio R10:1 (500 µM / 50 µM probe), SILAC-ABPP in living cells; higher = lower intrinsic lysine reactivity toward the probe, active = 2 or less; details: HeLa; probe concentrations 500 vs 50 µM
Summary of the method: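 SILAC light and heavy living HeLa cells in PBS at room temperature were labelled with 50 µM or 500 µM of an alkyne-tagged, disulfide-linked lysine probe, with forward and reverse label swaps. Mixed lysates were clicked to biotin-azide, trypsin-digested, captured on neutravidin, DTT-released, alkylated and analysed by LC-MS/MS on a TIMS-TOF Pro. R is the filtered median high-probe/low-probe MS1 peptide ratio per lysine, then the median across forward and reverse replicates. Ratios are capped at 20.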

UniProt Q15149, sequence (Q15149 whole entry): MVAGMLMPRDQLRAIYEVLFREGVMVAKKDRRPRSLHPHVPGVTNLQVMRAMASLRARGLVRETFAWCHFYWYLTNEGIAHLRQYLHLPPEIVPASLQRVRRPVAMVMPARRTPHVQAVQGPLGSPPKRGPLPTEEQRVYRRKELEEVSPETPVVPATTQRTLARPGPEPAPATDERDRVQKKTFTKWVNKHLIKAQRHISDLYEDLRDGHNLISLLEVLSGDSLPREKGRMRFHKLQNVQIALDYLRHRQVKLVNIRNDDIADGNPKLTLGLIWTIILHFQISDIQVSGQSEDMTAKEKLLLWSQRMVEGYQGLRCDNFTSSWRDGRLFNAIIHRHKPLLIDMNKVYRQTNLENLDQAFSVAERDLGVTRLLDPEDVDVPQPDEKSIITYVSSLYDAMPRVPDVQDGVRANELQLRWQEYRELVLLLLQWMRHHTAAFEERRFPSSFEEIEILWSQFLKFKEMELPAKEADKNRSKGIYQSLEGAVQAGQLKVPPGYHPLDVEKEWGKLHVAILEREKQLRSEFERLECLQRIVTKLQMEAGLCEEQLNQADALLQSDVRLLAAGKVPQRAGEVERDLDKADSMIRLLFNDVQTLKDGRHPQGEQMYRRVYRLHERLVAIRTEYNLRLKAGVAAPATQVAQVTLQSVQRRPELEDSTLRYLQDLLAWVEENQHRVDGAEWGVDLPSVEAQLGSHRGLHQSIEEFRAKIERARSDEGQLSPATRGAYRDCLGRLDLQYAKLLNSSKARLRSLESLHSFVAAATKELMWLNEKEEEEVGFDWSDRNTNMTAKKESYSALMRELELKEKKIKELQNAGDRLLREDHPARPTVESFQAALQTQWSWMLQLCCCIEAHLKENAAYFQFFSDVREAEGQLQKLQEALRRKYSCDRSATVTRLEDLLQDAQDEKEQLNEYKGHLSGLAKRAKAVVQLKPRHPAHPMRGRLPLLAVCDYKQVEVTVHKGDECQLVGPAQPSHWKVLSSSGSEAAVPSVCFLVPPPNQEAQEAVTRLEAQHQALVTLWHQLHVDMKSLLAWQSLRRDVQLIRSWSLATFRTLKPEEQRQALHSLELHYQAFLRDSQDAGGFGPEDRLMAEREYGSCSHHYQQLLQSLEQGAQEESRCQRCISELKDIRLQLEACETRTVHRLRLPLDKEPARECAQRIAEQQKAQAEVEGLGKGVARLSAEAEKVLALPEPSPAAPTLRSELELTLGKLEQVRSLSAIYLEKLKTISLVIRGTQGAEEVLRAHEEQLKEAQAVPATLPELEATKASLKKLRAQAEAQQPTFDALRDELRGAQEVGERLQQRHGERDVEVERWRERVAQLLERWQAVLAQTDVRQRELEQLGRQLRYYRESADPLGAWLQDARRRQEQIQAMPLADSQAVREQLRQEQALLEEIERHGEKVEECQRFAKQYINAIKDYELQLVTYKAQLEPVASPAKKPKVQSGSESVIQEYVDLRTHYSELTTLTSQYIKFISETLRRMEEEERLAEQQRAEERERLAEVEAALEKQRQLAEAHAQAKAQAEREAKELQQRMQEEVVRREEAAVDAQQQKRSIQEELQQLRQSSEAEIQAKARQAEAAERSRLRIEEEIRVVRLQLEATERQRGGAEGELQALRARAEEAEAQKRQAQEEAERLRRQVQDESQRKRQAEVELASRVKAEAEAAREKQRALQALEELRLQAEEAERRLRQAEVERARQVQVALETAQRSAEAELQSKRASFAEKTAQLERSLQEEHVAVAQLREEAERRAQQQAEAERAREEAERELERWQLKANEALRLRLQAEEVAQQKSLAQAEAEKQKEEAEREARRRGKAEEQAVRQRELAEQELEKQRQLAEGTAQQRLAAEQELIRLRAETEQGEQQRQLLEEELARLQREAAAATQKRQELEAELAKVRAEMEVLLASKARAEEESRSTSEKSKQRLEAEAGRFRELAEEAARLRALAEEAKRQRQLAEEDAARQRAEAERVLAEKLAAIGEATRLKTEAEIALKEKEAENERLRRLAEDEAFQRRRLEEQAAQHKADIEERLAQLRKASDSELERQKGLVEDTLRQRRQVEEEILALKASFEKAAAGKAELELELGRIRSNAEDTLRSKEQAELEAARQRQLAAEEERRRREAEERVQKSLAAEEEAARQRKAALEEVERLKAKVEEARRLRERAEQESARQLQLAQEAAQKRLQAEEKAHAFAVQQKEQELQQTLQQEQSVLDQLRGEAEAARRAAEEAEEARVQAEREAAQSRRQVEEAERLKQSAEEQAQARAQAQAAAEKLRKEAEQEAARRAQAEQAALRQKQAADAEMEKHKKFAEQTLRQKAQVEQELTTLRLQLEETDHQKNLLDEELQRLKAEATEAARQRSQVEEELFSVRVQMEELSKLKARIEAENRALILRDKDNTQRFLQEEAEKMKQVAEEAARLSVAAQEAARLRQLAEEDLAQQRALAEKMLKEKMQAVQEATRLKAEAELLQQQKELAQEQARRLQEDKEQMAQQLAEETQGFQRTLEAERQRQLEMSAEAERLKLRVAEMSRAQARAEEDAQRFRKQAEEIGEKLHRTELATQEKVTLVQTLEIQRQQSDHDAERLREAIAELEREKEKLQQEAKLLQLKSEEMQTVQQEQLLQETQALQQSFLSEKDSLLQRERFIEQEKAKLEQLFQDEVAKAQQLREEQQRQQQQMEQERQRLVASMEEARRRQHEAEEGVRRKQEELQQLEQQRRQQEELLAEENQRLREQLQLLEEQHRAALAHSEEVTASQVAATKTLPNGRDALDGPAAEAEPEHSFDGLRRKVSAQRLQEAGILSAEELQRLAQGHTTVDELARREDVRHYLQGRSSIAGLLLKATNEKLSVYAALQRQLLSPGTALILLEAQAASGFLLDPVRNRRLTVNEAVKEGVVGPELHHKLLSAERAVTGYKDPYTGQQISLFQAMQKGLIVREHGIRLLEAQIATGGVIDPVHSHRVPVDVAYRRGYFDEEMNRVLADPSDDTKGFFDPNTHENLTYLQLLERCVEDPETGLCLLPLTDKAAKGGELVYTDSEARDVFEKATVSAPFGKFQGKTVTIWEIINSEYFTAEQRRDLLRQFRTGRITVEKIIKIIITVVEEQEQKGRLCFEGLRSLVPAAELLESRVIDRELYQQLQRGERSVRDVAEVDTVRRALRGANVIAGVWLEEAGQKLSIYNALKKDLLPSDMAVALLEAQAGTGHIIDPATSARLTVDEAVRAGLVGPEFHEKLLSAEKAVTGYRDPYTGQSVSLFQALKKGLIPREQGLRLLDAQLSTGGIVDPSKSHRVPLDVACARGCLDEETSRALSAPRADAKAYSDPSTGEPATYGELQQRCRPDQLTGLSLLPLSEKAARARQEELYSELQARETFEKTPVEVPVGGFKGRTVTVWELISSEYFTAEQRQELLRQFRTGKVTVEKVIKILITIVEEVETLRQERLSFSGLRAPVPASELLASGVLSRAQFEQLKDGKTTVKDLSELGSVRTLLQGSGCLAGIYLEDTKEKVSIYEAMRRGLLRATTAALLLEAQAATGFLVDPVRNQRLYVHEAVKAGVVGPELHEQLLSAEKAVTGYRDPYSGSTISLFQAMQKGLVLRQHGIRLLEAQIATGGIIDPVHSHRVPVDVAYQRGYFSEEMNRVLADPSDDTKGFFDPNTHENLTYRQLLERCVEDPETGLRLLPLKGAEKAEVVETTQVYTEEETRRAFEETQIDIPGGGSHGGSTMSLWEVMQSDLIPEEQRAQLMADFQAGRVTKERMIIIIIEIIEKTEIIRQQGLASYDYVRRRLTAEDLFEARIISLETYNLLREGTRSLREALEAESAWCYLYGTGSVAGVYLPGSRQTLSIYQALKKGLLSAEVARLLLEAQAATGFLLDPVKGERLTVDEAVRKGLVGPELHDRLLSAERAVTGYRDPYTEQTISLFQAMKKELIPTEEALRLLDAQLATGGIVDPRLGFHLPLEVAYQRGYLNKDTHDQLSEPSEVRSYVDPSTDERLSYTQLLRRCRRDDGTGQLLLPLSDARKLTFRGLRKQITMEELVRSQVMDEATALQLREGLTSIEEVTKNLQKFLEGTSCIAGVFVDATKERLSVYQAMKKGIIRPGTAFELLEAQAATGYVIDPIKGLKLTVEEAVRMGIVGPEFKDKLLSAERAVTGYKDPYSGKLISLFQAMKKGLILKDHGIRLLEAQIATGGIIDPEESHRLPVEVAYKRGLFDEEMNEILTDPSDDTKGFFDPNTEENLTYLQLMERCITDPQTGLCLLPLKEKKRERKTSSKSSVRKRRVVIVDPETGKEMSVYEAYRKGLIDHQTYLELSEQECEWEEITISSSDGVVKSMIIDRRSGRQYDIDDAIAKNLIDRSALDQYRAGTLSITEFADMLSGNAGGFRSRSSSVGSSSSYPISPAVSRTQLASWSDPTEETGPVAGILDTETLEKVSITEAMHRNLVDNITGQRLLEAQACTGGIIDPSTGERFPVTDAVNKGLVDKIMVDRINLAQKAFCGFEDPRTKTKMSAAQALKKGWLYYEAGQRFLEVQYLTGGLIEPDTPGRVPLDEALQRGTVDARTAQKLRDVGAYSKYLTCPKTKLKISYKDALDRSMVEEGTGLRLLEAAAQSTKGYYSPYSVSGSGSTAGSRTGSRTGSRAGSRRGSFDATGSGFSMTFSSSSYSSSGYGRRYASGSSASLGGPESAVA
UniProt O14737, sequence (O14737 whole entry): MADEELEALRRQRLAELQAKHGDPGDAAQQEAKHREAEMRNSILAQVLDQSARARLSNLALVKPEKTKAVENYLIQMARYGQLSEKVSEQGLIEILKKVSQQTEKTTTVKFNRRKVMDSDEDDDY
UniProt Q9BVK6, sequence (Q9BVK6 whole entry): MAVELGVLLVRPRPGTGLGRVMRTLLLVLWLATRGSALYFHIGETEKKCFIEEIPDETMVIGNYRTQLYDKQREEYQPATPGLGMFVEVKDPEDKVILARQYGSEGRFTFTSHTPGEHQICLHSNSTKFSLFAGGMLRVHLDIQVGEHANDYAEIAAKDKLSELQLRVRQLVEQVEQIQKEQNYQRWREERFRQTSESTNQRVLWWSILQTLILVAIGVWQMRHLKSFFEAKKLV

| Target | lysine labeling ratio R10:1 |
| --- | --- |
| CADM1 (lysine site: K93) (UniProt Q9BY67) | 4.95 |
| SPTAN1 (lysine site: K30) (UniProt Q13813) | 5.74 |
| COPA (lysine site: K480) (UniProt P53621) | 4.64 |
| CD109 (lysine site: K127) (UniProt Q6YHK3) | 12 |
| UniProt Q29980 (lysine site: K190) | 1.17 (active) |
| SLC3A2 (lysine site: K255) (UniProt P08195) | 1.64 (active) |
| SLC4A2 (lysine site: K975) (UniProt P04920) | 2.29 |
| PDCD5 (lysine site: K33) (UniProt O14737) | 4.82 |
| UniProt P62195 (lysine site: K55) | 2.19 |
| ITGA1 (lysine site: K291) (UniProt P56199) | 7.48 |
| ITGB1 (lysine site: K73) (UniProt P05556) | 2.27 |
| HSD17B10 (lysine site: K105) (UniProt Q99714) | 2.63 |
| DDX5 (lysine site: K375) (UniProt P17844) | 2.45 |
| TMED9 (lysine site: K95) (UniProt Q9BVK6) | 4.55 |
| RBMX (lysine site: K150) (UniProt P38159) | 16.9 |
| LRPAP1 (lysine site: K65) (UniProt P30533) | 4.18 |
| SEMA3C (lysine site: K158) (UniProt Q99985) | 5.63 |
| UniProt Q15149 (lysine site: K4584) | 0.906 (active) |
| SPTAN1 (lysine site: K2184) (UniProt Q13813) | 5.14 |
| NEGR1 (lysine site: K231) (UniProt Q7Z3B1) | 0.868 (active) |

| Target | lysine labeling ratio R10:1 |
| --- | --- |
| MYH9 (lysine site: K1181) (UniProt P35579) | 3.53 |
| IGF1R (lysine site: K709) (UniProt P08069) | 4.79 |
| FLNA (lysine site: K1372) (UniProt P21333) | 2.93 |
| UniProt Q15149 (lysine site: K1921) | 1.36 (active) |
| UniProt Q15149 (lysine site: K4513) | 1.42 (active) |
| LRP1 (lysine site: K806) (UniProt Q07954) | 1.57 (active) |
| MSLN (lysine site: K307) (UniProt Q13421) | 1.74 (active) |
| DDX3X (lysine site: K491) (UniProt O00571) | 2.59 |
| LAMA5 (lysine site: K1227) (UniProt O15230) | 2.71 |
| UniProt Q9NYQ7 (lysine site: K548) | 1.02 (active) |
| ITGAV (lysine site: K581) (UniProt P06756) | 0.709 (active) |
| ECE1 (lysine site: K747) (UniProt P42892) | 4.05 |
| P4HB (lysine site: K71) (UniProt P07237) | 7.22 |
| DCTN2 (lysine site: K65) (UniProt Q13561) | 1.14 (active) |
| FBLN1 (lysine site: K59) (UniProt P23142) | 1.25 (active) |
| ITGAV (lysine site: K338) (UniProt P06756) | 3.21 |
| PLS3 (lysine site: K315) (UniProt P13797) | 1.71 (active) |
| UniProt P62826 (lysine site: K71) | 2.74 |
| MSN (lysine site: K388) (UniProt P26038) | 1.79 (active) |
| UniProt O60245 (lysine site: K810) | 0.802 (active) |
